We go through 14 compounds from PubChem BioAssay (NCI).

The structures appear in SMILES notation. This is part of a sample that, as a whole, favours compounds with a hit. Of some 83,000 tested, about 20% had one in any assay.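 A percent growth of 40 corresponds to 60% growth inhibition; 0 means no net growth; -100 means all cells died. Active threshold: below 10.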 Unmarked numbers belong to inactive results. The source made the active and inactive calls.

Some test systems named below: NCI-H23 lung; NCI-H226 lung; NCI-H322M lung; HOP-62 NSCLC; NCI-H460 lung; NCI-H522 lung; A549/ATCC NSCLC; 786-0 renal; COLO 205 colon; HOP-92 NSCLC.
What all share (assay): NCI-60 one-dose screen, 48 h (100 = growth as untreated, 0 = no growth, -100 = all killed)
Common to all, as to conditions: 10 µM unless noted

On to `Cc1nn(-c2ccc(Cl)cc2)c(C)c1N=Nc1ccc2oc(=O)ccc2c1`, for which the growth in the test with NCI-H23 lung was 82.4%; in the test with NCI-H226 lung it was 92.9%; in the test with NCI-H322M lung it was 104%; with HOP-62 NSCLC, 91.7%; in the test with NCI-H460 lung it was 64.9%; in the test on NCI-H522 lung it was 81.7%. Besides, the growth in the test on A549/ATCC NSCLC is 77.6%; in the test with 786-0 renal, 78.8%; in the test on COLO 205 colon, 105%.

As to `O=C(COc1cccc2cccnc12)Nc1ccc(C(=O)/C=C/c2ccc(Cl)cc2)cc1`, the growth with NCI-H23 lung is 89.2%; with NCI-H226 lung it was 94.6%; with NCI-H322M lung it was 99.1%; in the test with HOP-62 NSCLC, 108%; in the test with NCI-H460 lung, 102%; in the test on NCI-H522 lung it was 85.2%. Further, the growth in the test with A549/ATCC NSCLC was 85.4%; in the test with 786-0 renal, 99%; in the test on COLO 205 colon, 108%.

Take `COc1ccc(-c2nn(-c3ccccc3)cc2/C=C/C(=O)c2ccc(NC(=O)CCCCCCC(=O)NO)cc2)cc1`: the growth in the test on NCI-H23 lung is 113%; with NCI-H226 lung, 112%; in the test on NCI-H322M lung it was 96.3%; in the test with HOP-62 NSCLC it was 107%; in the test with NCI-H460 lung it was 108%; in the test with NCI-H522 lung, 92.4%. Further, the growth with A549/ATCC NSCLC is 96%; in the test on 786-0 renal, 69.8%; in the test with COLO 205 colon it was 115%.

As to `COc1ccc2c(c1)oc1c3[nH]c4ccccc4c3c3c(c21)C(=O)N(O)C3=O`, the growth was 31.6% in the test with NCI-H23 lung; 79.9% in the test with NCI-H226 lung; 13.2% in the test with HOP-62 NSCLC; 5.34% (active) with NCI-H460 lung; 98.7% in the test with HOP-92 NSCLC; 43% in the test with NCI-H522 lung. The results for the growth with A549/ATCC NSCLC, in the test on 786-0 renal and in the test on COLO 205 colon were 74.3%, 31.1% and 69.5%, respectively.

`N#C/C(=C\c1ccc(-c2ccc(F)cc2)o1)C(=O)Nc1ncc(Cc2ccc(Cl)cc2Cl)s1`: the growth was -37.2% (active) with NCI-H23 lung; 69.3% with NCI-H226 lung; -34.7% (active) with HOP-62 NSCLC; -74.2% (active) with NCI-H460 lung; 36.7% in the test on HOP-92 NSCLC; -8.78% (active) in the test with NCI-H522 lung. Further, the growth in the test on A549/ATCC NSCLC is -48% (active); in the test with 786-0 renal, -28.3% (active); in the test on COLO 205 colon, 66.8%.

With `O=C1/C(=C/c2ccc([N+](=O)[O-])cc2)SC(=Nc2ccccc2)N1Nc1ccccc1`, the growth is 60.5% in the test with NCI-H23 lung; 85.1% with NCI-H226 lung; 97.1% with HOP-62 NSCLC; 50.9% in the test on NCI-H460 lung; 108% with HOP-92 NSCLC; 58.1% with NCI-H522 lung. For the same compound, the growth in the test with A549/ATCC NSCLC is 71.5%; with 786-0 renal, 66.4%; in the test on COLO 205 colon, 92.6%.

As to `O=C(CCCCCCN1CC(=O)N2[C@@H](c3cccc(Br)c3)c3[nH]c4ccccc4c3C[C@H]2C1=O)NO`, the growth was 43.1% in the test with NCI-H23 lung; 91.7% in the test with NCI-H226 lung; 30.2% in the test with HOP-62 NSCLC; 26.4% in the test on NCI-H460 lung; 2% (active) in the test on HOP-92 NSCLC; 8.55% (active) in the test on NCI-H522 lung. Further, the growth in the test with A549/ATCC NSCLC was 59.4%; with 786-0 renal, 46.6%; in the test on COLO 205 colon, 7.27% (active).

For `Cc1cc(=O)n2nc(-c3c[nH]c4ccccc34)sc2n1`, the growth with NCI-H23 lung was 92.6%; in the test on NCI-H226 lung, 98.6%; in the test on HOP-62 NSCLC, 101%; in the test with NCI-H460 lung, 100%; in the test on HOP-92 NSCLC, 98.4%; in the test on NCI-H522 lung, 90.4%. Besides, the growth was 96.3% in the test on A549/ATCC NSCLC, 106% in the test on 786-0 renal and 102% in the test with COLO 205 colon.

`Oc1ccc(CSc2nnc(-c3ccc(Br)cc3)n2-c2ccccc2)c2cccnc12`: the growth in the test with NCI-H23 lung was 38.2%; with NCI-H226 lung it was 44.7%; with HOP-62 NSCLC, 16.1%; in the test on NCI-H460 lung, 7.57% (active); in the test with HOP-92 NSCLC, 31.9%; with NCI-H522 lung, 28.5%. The values for the growth in the test with A549/ATCC NSCLC, in the test on 786-0 renal and in the test on COLO 205 colon were 26.3%, 43.2% and 99.6%, respectively.

As for `CC(C)=CCC[C@](C)(O)[C@H]1CC[C@]2(C)[C@@H]1CC[C@@H]1[C@@]3(C)CCC(NC(=O)c4ccccc4C(=O)O)C(C)(C)[C@@H]3CC[C@]12C` (stereo not given in full), the growth in the test on NCI-H23 lung is 85.8%; in the test with NCI-H226 lung it was 89.7%; in the test with HOP-62 NSCLC, 104%; in the test with NCI-H460 lung it was 110%; with NCI-H522 lung, 95.3%; in the test with A549/ATCC NSCLC it was 93.1%. Also, the results for the growth with 786-0 renal and in the test with COLO 205 colon were 99.9% and -10.3% (active), respectively.

As for `CN(C)c1ncc(/C=C2\SC(=S)N(Cc3ccccc3Cl)C2=O)s1`, the growth in the test with NCI-H23 lung was 80.4%; in the test with NCI-H226 lung it was 83.8%; in the test with HOP-62 NSCLC, 88.5%; in the test with NCI-H460 lung, 29.1%; with HOP-92 NSCLC, 94.7%; in the test with NCI-H522 lung it was 77.9%. The growth in the test on A549/ATCC NSCLC is 63.9%; with 786-0 renal, 67.3%; in the test with COLO 205 colon, 91.8%.

On to `N#C/C(=C\c1ccc(N2CCCCC2)cc1)C(=O)Nc1sc2c(c1C#N)CCC2`, for which the growth in the test with NCI-H23 lung was 93.8%; with NCI-H226 lung, 88.1%; with HOP-62 NSCLC, 94.7%; in the test on NCI-H460 lung, 74.8%; with HOP-92 NSCLC, 89.4%; with NCI-H522 lung, 92.7%. The growth in the test on A549/ATCC NSCLC is 90.6%; in the test with 786-0 renal it was 101%; in the test on COLO 205 colon, 118%.

Turning to `CCOC(=O)Nc1ccc(-c2nc(-c3cccc(O)c3)c(-c3ccnc(Br)c3)[nH]2)cc1`, the growth was 31% with NCI-H23 lung; 40.6% in the test on NCI-H226 lung; 25.2% with HOP-62 NSCLC; 37.6% in the test with NCI-H460 lung; 38.3% in the test on HOP-92 NSCLC; 25.1% in the test with NCI-H522 lung. The growth was 16% in the test with A549/ATCC NSCLC, 20.5% in the test on 786-0 renal and 43.6% with COLO 205 colon.

In the case of `CC1(C)CC[C@]2(C(=O)O)CC[C@]3(C)C(=CCC4[C@@]5(C)C[C@@H](O)[C@@H]6OC(c7ccccc7O)OC[C@@]6(C)C5CC[C@]43C)C2C1` (stereo not given in full), the growth in the test with NCI-H23 lung is 58.2%; with NCI-H226 lung, 87%; with HOP-62 NSCLC it was 45.6%; with NCI-H460 lung it was 46%; in the test with HOP-92 NSCLC, 52%; in the test on NCI-H522 lung it was 53.6%. The results for the growth with A549/ATCC NSCLC, with 786-0 renal and with COLO 205 colon were 27.7%, 22.2% and 29.7%, respectively.
